# Assay results taken from PubChem BioAssay (Tox21).
# “And” between values parts separate entries of the source, which are not always exact repeats. Equal values may be shown once. Results filed as inconclusive are left out. Where a structure was tested more than once in an assay, its records may differ in their call. Values without a mark were called inactive. The source made the active and inactive calls. The call rests on the fitted dose curve; in most records, active means well fitted cell-killing curve with a large enough effect in the repeat runs; inconclusive means weak or mixed curves, or effect the other way; inactive means flat fitted curve, though single readings scatter.
# Assay: qHTS RealTime-Glo MT Cell Viability Assay in HEK293 cells - 40 hour (AID 1224874); further: nearly all actives have a fitted effect of over 50% in size
# Details: RealTime-Glo luminescence; max response: active compounds read low
# Source text: U.S. Tox21 Program National Center for Advancing Translational Sciences [NCATS] NIH Chemical Genomics Center [NCGC] U.S. Environmental Protection Agency [EPA] National Institutes of Environmental Health Sciences [NIEHS] National Toxicology Program [NTP] U.S. Food and Drug Administration [FDA] Tox21 Assay Overview: Measure of cell viability is critical in the cell-base assay. Analysis of cell viability is necessary for the characterization of cell responses to cytotoxic drugs and environmental stress. A RealTime-Glo MT Cell Viability Assay to monitor cell viability in real time of continues cell culture during 40 hours of compound treatment was used to screen Tox21 10K library compounds in Hek293 cells. The RealTime-Glo MT Cell Viability Assay is a nonlytic, homogeneous, bioluminescent method to measure cell viability in real time using a simple, plate-based method. The assay involves adding NanoLuc luciferase and a cell-permeant prosubstrate to cells in culture. Viable cells reduce the proprietary prosubstrate to generate a substrate for NanoLuc luciferase. This substrate diffuses from cells into the surrounding culture medium, where it is rapidly used by the NanoLuc Enzyme to produce a luminescent signal. The signal correlates with the number of viable cells, making the assay well suited for cytotoxicity studies.
# Tox21 Assay Protocol Summary: The mixture of Hek293 cell suspension and reagents were dispensed at 600cells/6 ul/well in 1536-well tissue culture treated black solid bottom plates using a Multidrop dispenser. After the assay plates were incubated at a 37 C/5% CO2 incubator for 5 hours, 23 nL of compounds dissolved in DMSO, positive and negative controls was transferred to the assay plate by a pintool work station. The plates were incubated at 37 C for 40 hours. The luminescence intensity were measured at 0h, 8h, 16h, 24h, 32h and 40h time points using ViewLux plate reader during compound treatment.
# On the % scale 0 is the no-effect control and ±100 the full control effect; potency means the concentration at half of the fitted maximal effect.
Compound,max response,Potency
CNCC(O)c1ccc(O)cc1 (stereo not given),4.3% and -3.08%,
O=[N+]([O-])c1ccc(Cl)c(Cl)c1,-5.48% and 3.8%,
Cl[C@H]1OCCO[C@@H]1Cl,9.41% and 3.91%,
Cc1cccc(C)c1NC(=O)CN1CCCC1=O,1.79% and -7.42% and 6.42%,
CC12CC1(C)C(=O)N(c1cc(Cl)cc(Cl)c1)C2=O (stereo not given),1.77% and 7.9%,
CNC(=O)O/N=C/C(C)(C)S(C)=O (stereo not given),16.8% and -17.7%,
Cc1ccc(O)c(C)c1,4.17% and 0.581%,
Cc1cccc(N)c1,6.61% and 3.01%,
CC(=O)/C=C/c1ccccc1,7.83% and 3.04% and 5.74%,
ClCCOCCCl,-3.17% and -5.17%,
ClC(Cl)c1ccccc1,4.95% and 0.497%,
Nc1nc(N)nc(NC2CC2)n1,-1.36% and 9.96% and -0.244%,
Nc1ncc([N+](=O)[O-])s1,0.802% and 3.01%,
Clc1cnc(Oc2ccc(Oc3ncc(Cl)cc3Cl)cc2)c(Cl)c1,-4.51% and -10.8%,
c1ccc2c(c1)CCCC2,1.92% and 10.6%,
Sc1ccccc1,0.339% and -2.23% and -0.106%,39.4 µM (active)
O=C(O)Cc1ccccc1,21.7% and 3.56%,
C[C@H]1C(=O)O[C@@H]2CCN3CC=C(COC(=O)[C@](C)(O)[C@]1(C)O)[C@H]23,-22.4% and -7.52% and -7.78%,
CNC(=O)O/N=C/C(C)(C)S(C)(=O)=O,3.09% and 0.619%,

Compound,max response,Potency
CC(=O)C1CCOC1=O (stereo not given),3.16% and 1.64%,
Nc1cccc(Cl)c1,0.922%,21.9 µM (active)
Nc1ccc([As](=O)(O)O)cc1,6.3% and -4.26% and 1.01%,
Oc1c(Br)cc(Br)cc1Br,-1.22%,
C=CC#N,-6.45% and -0.644%,
CCOP(=S)(OCC)Oc1ccc([N+](=O)[O-])cc1,-18.1% and -17.8%,
CCOC(=O)CC(SP(=O)(OC)OC)C(=O)OCC (stereo not given),11.3% and 26.8%,
COP(=S)(OC)Oc1ccc(SC)c(C)c1,-4.14% and -8.35% and 5.42%,
Cl/C=C/Cl,-5.85% and -1.58% and 0.395%,
Nc1cc(Cl)cc(Cl)c1,-2.18% and 1.19%,
CCOP(=S)(OCC)Oc1cc(C)nc(C(C)C)n1,2.72% and 7.6% and 1.58%,
COc1cc(-c2ccc(N)c(OC)c2)ccc1N,-23.4% and -26.2%,37.1 µM (active)
C/C=C/c1ccc2c(c1)OCO2,-5.98% and -4.01%,
Cc1ccc(N=C=O)cc1N=C=O,7.57% and -22.1%,
CCOc1ccc(N)cc1,2.16% and -1.88%,
OCC(O)CCl (stereo not given),-3.2% and 0.258%,
Oc1ccc(Cl)cc1,3.34% and 1.68% and 3.82%,
CCCCCCCCCCCCCCCCCC(=O)O,2.01% and -1.45% and 0.984%,
